Data from PubChem BioAssay (EPA / NIEHS).
Inconclusive results are not listed. Calls of active or inactive are those of the source. Rule for the calls: active = hit-call score of the fitted dose curve at least 0.9, where 1 is the maximum; inconclusive = response in the unintended direction; inactive = score below 0.9.

target: Muscarinic acetylcholine receptor M1 (Homo sapiens) (UniProt P11229); assay: NVS_GPCR_hM1: NovaScreen (NVS) G Protein-Coupled Receptor Assay for human Muscarinic, M1 Receptor (AID 2283270)
Sequence (P11229 whole entry, looked up): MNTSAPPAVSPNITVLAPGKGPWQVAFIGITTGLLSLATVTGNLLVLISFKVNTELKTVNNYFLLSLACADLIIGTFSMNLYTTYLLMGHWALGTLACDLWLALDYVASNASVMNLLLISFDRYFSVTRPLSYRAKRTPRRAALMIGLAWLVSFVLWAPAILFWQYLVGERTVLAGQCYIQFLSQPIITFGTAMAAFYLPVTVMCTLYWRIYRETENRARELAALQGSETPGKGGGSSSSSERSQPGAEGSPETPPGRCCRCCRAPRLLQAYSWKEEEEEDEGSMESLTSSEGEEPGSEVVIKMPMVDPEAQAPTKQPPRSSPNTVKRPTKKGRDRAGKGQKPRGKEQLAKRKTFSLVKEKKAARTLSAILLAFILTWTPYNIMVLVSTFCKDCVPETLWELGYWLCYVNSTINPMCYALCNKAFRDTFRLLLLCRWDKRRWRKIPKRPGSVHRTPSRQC
Procedure, shortened: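 Cell-free radioligand displacement using membrane protein extracted from CHO cells, read by filter-based scintillation counting 1 h after dosing. Loss of bound signal fitted versus DMSO; primary screen single concentration 25 uM in duplicate, actives followed by concentration series.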

**Q.** How did the AC50 turn out when `CCN(CC)C(=O)c1cc(S(=O)(=O)Cc2ccccc2)c(N2CCC(c3ccccc3)CC2)cc1N(CC)CCN(C)C` was run?
**A.** Its AC50 is 8.82 µM (active).

**Q.** For `Clc1cc(Cl)c2c(c1)N=C1CCCCCN1C2`, which AC50 is on record?
**A.** The AC50 was 2.74 µM (active).

**Q.** `CCCCCCCCCCCC[N+](C)(C)C` was tested. Which AC50 did it give?
**A.** The AC50 was 4.64 µM (active).

**Q.** `COc1cc(C(=O)NC2CCN(C)CC2)ccc1Nc1ncc2c(n1)N(C1CCCC1)CC(F)(F)C(=O)N2C` was tested. Which AC50 did it give?
**A.** Its AC50 is 5.54 µM (active).

**Q.** How did the AC50 turn out when `COc1ccc2cc(S(=O)(=O)N[C@H](CC(=O)N[C@H](Cc3ccc(CN4[C@H](C)CCC[C@@H]4C)cc3)C(=O)N(C)C(C)C)c3ccc4c(c3)OCO4)ccc2c1` was run?
**A.** Its AC50 is 3.51 µM (active).

**Q.** `CN(C)C(=O)C1(N2CCCCC2)CCN(CC[C@@]2(c3ccc(Cl)c(Cl)c3)CN(C(=O)c3ccccc3)CCO2)CC1` was tested. Which AC50 did it give?
**A.** Its AC50 is 11.7 µM (active).

**Q.** `NCc1cccc(C2CCN(C(=O)c3ccc(C#Cc4ccccc4F)o3)CC2)c1` was tested. Which AC50 did it give?
**A.** Its AC50 is 1.78 µM (active).

**Q.** For `O=C1c2ccccc2C(=O)N1CCc1noc(-c2ccc(CN3CCCCCC3)s2)n1`, which AC50 is on record?
**A.** Its AC50 is 7.52 µM (active).

target: human Leukotriene B4 Receptor 1 (LTB4-BLT1), LTB4R (gene 1241) (UniProt Q15722); assay: NVS_GPCR_hLTB4_BLT1: NovaScreen (NVS) G Protein-Coupled Receptor Assay for human Leukotriene B4 Receptor 1 (LTB4-BLT1) (AID 2283271)
Sequence (Q15722 whole entry, looked up): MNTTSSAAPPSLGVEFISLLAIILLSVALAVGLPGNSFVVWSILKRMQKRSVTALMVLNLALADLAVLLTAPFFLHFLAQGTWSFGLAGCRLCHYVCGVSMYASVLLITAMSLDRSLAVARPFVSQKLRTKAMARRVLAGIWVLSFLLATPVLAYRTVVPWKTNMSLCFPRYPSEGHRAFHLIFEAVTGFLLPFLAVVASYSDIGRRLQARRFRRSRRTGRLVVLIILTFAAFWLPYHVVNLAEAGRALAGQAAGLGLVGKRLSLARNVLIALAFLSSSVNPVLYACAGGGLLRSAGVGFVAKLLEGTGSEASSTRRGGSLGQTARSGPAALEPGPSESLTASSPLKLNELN
Procedure, shortened: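 Radioligand displacement binding on receptor extracted from human neutrophils, cell-free, 1 h after dosing; filter-based scintillation counting. Primary screen in duplicate at 25 uM, actives retested in concentration-response up to 50 uM; loss of signal versus DMSO.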

**Q.** With `Cc1oc2c(NC(=O)c3c(Cl)cccc3Cl)cccc2c1C(C)(C)O` as the molecule, how does the AC50 read?
**A.** The AC50 was 11.7 µM (active).

**Q.** Which outcome does the source give for `CC(C)(C)c1csc(-c2cc3cc(OCc4ccccc4CC(=O)O)ccc3o2)n1` here?
**A.** The outcome was “inactive”.

**Q.** Which AC50 does the source give for `CCN(Cc1cccnc1)C(=O)c1cccc(Cl)c1[C@]1(C)C(=O)N(Cc2ccc(OC)cc2OC)c2ccc(Cl)cc21` here?
**A.** Its AC50 is 1.49 µM (active).

**Q.** `Cc1ccc2oc(CN(Cc3ccccc3)C(=O)Nc3c(F)cc(F)cc3F)c(-c3ccc(Cl)cc3)c2c1` was tested. Which outcome did it give?
**A.** The outcome was “inactive”.

**Q.** With `COc1ccc2cc(S(=O)(=O)N[C@H](CC(=O)N[C@H](Cc3ccc(CN4[C@H](C)CCC[C@@H]4C)cc3)C(=O)N(C)C(C)C)c3ccc4c(c3)OCO4)ccc2c1` as the molecule, how does the AC50 read?
**A.** Its AC50 is 11.6 µM (active).

**Q.** `CN(C)c1ccc(C(=C2C=CC(=[N+](C)C)C=C2)c2ccc(N(C)C)cc2)cc1` was tested. Which AC50 did it give?
**A.** Its AC50 is 8.85 µM (active).

**Q.** `NCc1cccc(C2CCN(C(=O)c3ccc(C#Cc4ccccc4F)o3)CC2)c1` was tested. Which AC50 did it give?
**A.** The AC50 was 25 µM (active).

**Q.** Which outcome does the source give for `O=C1c2ccccc2C(=O)N1CCc1noc(-c2ccc(CN3CCCCCC3)s2)n1` here?
**A.** Its outcome is “inactive”.

target: Muscarinic acetylcholine receptor M3 (Homo sapiens) (UniProt P20309); assay: NVS_GPCR_hM3: NovaScreen (NVS) G Protein-Coupled Receptor Assay for human Muscarinic, M3 Receptor (AID 2283272)
Sequence (P20309 whole entry, looked up): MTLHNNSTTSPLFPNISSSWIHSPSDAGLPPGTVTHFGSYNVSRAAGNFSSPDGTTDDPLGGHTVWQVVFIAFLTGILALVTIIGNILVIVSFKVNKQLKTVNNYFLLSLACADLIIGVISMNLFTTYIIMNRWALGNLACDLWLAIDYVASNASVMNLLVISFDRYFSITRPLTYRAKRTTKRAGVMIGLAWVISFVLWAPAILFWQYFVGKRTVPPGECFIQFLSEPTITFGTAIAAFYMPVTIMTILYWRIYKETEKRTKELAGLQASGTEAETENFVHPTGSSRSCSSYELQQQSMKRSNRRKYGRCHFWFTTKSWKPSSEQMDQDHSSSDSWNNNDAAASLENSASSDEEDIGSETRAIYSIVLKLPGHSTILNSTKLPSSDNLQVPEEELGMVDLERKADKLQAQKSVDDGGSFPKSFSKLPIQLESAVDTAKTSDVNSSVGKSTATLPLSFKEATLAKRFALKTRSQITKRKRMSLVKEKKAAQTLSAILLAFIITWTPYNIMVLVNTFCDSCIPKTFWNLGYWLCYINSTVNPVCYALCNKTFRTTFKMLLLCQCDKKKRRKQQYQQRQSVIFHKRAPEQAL
Procedure, shortened: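 Radioligand displacement binding on human M3 receptor in CHO-derived membranes, 1 h incubation, filter-based scintillation counting. Primary screen in duplicate at 25 uM; actives followed up in concentration series; loss of signal versus DMSO.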

**Q.** How did the AC50 turn out when `CCOC(=O)O[C@H](C)OC(=O)c1ccc2c(c1)cc(C(=O)NC1CCN(C(C)C)CC1)n2Cc1cc(-c2ccc(Cl)s2)on1` was run?
**A.** Its AC50 is 5.44 µM (active).

**Q.** `COc1cccc([C@H](O)C2CCN(CCc3ccc(F)cc3)CC2)c1OC` was tested. Which outcome did it give?
**A.** Its outcome is “inactive”.

**Q.** Which AC50 does the source give for `CCN(CC)C(=O)c1cc(S(=O)(=O)Cc2ccccc2)c(N2CCC(c3ccccc3)CC2)cc1N(CC)CCN(C)C` here?
**A.** The AC50 was 7.89 µM (active).

**Q.** With `c1ccc(C[n+]2cccc3ccccc32)cc1` as the molecule, how does the AC50 read?
**A.** Its AC50 is 25 µM (active).

**Q.** How did the AC50 turn out when `Clc1cc(Cl)c2c(c1)N=C1CCCCCN1C2` was run?
**A.** Its AC50 is 2.09 µM (active).

**Q.** Which AC50 does the source give for `CCCCCCCCCCCC[N+](C)(C)C` here?
**A.** The AC50 was 3.43 µM (active).

**Q.** How did the AC50 turn out when `COc1ccc2cc(S(=O)(=O)N[C@H](CC(=O)N[C@H](Cc3ccc(CN4[C@H](C)CCC[C@@H]4C)cc3)C(=O)N(C)C(C)C)c3ccc4c(c3)OCO4)ccc2c1` was run?
**A.** The AC50 was 14.2 µM (active).

**Q.** How did the AC50 turn out when `CN(C)C(=O)C1(N2CCCCC2)CCN(CC[C@@]2(c3ccc(Cl)c(Cl)c3)CN(C(=O)c3ccccc3)CCO2)CC1` was run?
**A.** Its AC50 is 9.78 µM (active).

**Q.** With `NCc1cccc(C2CCN(C(=O)c3ccc(C#Cc4ccccc4F)o3)CC2)c1` as the molecule, how does the AC50 read?
**A.** Its AC50 is 0.929 µM (active).

**Q.** For `O=C1c2ccccc2C(=O)N1CCc1noc(-c2ccc(CN3CCCCCC3)s2)n1`, which AC50 is on record?
**A.** Its AC50 is 3.96 µM (active).

**Q.** For `CCCCCCCCOC(=O)c1cc(O)c(O)c(O)c1`, which outcome is on record?
**A.** Its outcome is “inactive”.

target: Muscarinic acetylcholine receptor M2 (Homo sapiens) (UniProt P08172); assay: NVS_GPCR_hM2: NovaScreen (NVS) G Protein-Coupled Receptor Assay for human Muscarinic, M2 Receptor (AID 2283273)
Sequence (P08172 whole entry, looked up): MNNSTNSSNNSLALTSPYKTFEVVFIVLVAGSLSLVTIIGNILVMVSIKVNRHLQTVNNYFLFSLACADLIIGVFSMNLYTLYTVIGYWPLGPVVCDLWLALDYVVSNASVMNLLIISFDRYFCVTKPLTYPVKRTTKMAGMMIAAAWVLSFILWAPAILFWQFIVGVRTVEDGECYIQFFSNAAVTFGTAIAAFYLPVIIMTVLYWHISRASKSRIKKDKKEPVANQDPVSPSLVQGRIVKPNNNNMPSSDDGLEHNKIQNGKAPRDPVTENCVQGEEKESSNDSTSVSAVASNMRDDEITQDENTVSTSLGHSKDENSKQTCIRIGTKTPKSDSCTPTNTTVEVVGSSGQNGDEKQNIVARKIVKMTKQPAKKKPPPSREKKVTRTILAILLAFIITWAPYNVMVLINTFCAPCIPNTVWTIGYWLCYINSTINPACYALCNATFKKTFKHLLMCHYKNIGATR
Procedure, shortened: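 Radioligand displacement on human M2 receptor membranes from CHO cells, 1 h incubation, filtration with scintillation counting. Primary screen in duplicate at 25 uM; actives retested in concentration series; loss of signal fitted versus DMSO.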

**Q.** How did the AC50 turn out when `CCOC(=O)O[C@H](C)OC(=O)c1ccc2c(c1)cc(C(=O)NC1CCN(C(C)C)CC1)n2Cc1cc(-c2ccc(Cl)s2)on1` was run?
**A.** The AC50 was 3.64 µM (active).

**Q.** Which AC50 does the source give for `c1ccc(C[n+]2cccc3ccccc32)cc1` here?
**A.** The AC50 was 9.2 µM (active).

**Q.** For `Clc1cc(Cl)c2c(c1)N=C1CCCCCN1C2`, which AC50 is on record?
**A.** The AC50 was 1.17 µM (active).

**Q.** With `Cc1occc1C(=O)Nc1ccc(C(=O)N2CCC(F)(F)/C(=C\C(=O)N3CCC(N4CCCCC4)CC3)c3ccccc32)cc1` as the molecule, how does the AC50 read?
**A.** The AC50 was 4.43 µM (active).

**Q.** How did the AC50 turn out when `CCCCCCCCCCCC[N+](C)(C)C` was run?
**A.** The AC50 was 1.39 µM (active).

**Q.** For `COc1ccc2cc(S(=O)(=O)N[C@H](CC(=O)N[C@H](Cc3ccc(CN4[C@H](C)CCC[C@@H]4C)cc3)C(=O)N(C)C(C)C)c3ccc4c(c3)OCO4)ccc2c1`, which AC50 is on record?
**A.** The AC50 was 0.535 µM (active).

**Q.** `CN(C)C(=O)C1(N2CCCCC2)CCN(CC[C@@]2(c3ccc(Cl)c(Cl)c3)CN(C(=O)c3ccccc3)CCO2)CC1` was tested. Which AC50 did it give?
**A.** The AC50 was 6.82 µM (active).

**Q.** For `CN(C)c1ccc(C(=C2C=CC(=[N+](C)C)C=C2)c2ccc(N(C)C)cc2)cc1`, which AC50 is on record?
**A.** The AC50 was 0.939 µM (active).

**Q.** Which AC50 does the source give for `NCc1cccc(C2CCN(C(=O)c3ccc(C#Cc4ccccc4F)o3)CC2)c1` here?
**A.** Its AC50 is 0.923 µM (active).

**Q.** With `O=C1c2ccccc2C(=O)N1CCc1noc(-c2ccc(CN3CCCCCC3)s2)n1` as the molecule, how does the AC50 read?
**A.** The AC50 was 2.83 µM (active).

target: Muscarinic acetylcholine receptor M5 (Homo sapiens) (UniProt P08912); assay: NVS_GPCR_hM5: NovaScreen (NVS) G Protein-Coupled Receptor Assay for human Muscarinic, M5 Receptor (AID 2283275)
Sequence (P08912 whole entry, looked up): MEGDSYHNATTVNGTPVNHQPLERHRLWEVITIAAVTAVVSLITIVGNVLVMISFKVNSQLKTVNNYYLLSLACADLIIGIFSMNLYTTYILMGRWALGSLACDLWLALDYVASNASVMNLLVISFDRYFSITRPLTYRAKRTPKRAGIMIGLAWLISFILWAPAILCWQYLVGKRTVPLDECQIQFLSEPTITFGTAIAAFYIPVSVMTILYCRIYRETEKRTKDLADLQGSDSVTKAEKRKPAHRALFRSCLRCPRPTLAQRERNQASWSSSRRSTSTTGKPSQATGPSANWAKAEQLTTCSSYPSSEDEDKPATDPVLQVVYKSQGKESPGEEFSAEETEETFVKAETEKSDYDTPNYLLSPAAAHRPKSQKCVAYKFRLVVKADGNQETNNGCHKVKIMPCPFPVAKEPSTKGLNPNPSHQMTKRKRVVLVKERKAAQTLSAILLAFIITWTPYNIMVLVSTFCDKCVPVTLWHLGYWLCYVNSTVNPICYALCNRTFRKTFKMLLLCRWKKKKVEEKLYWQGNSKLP
Procedure, shortened: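 Radioligand displacement on CHO-derived membrane preparations, 1 h, filter-based scintillation counting. Single-concentration duplicate screen at 25 uM; hits (e.g. 30% inhibition) retested in singleton concentration-response up to 50 uM. Loss of binding fitted versus DMSO.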

**Q.** For `CCOC(=O)O[C@H](C)OC(=O)c1ccc2c(c1)cc(C(=O)NC1CCN(C(C)C)CC1)n2Cc1cc(-c2ccc(Cl)s2)on1`, which AC50 is on record?
**A.** Its AC50 is 1.79 µM (active).

**Q.** For `COc1cccc([C@H](O)C2CCN(CCc3ccc(F)cc3)CC2)c1OC`, which outcome is on record?
**A.** The outcome was “inactive”.

**Q.** `CCN(CC)C(=O)c1cc(S(=O)(=O)Cc2ccccc2)c(N2CCC(c3ccccc3)CC2)cc1N(CC)CCN(C)C` was tested. Which AC50 did it give?
**A.** Its AC50 is 6.24 µM (active).

**Q.** For `c1ccc(C[n+]2cccc3ccccc32)cc1`, which AC50 is on record?
**A.** Its AC50 is 11.8 µM (active).

**Q.** Which AC50 does the source give for `CCN(Cc1cccnc1)C(=O)c1cccc(Cl)c1[C@]1(C)C(=O)N(Cc2ccc(OC)cc2OC)c2ccc(Cl)cc21` here?
**A.** Its AC50 is 4.06 µM (active).

**Q.** `Clc1cc(Cl)c2c(c1)N=C1CCCCCN1C2` was tested. Which AC50 did it give?
**A.** The AC50 was 2.01 µM (active).

**Q.** How did the AC50 turn out when `Cc1occc1C(=O)Nc1ccc(C(=O)N2CCC(F)(F)/C(=C\C(=O)N3CCC(N4CCCCC4)CC3)c3ccccc32)cc1` was run?
**A.** The AC50 was 5.91 µM (active).

**Q.** Which AC50 does the source give for `CCCCCCCCCCCC[N+](C)(C)C` here?
**A.** The AC50 was 1.93 µM (active).

**Q.** With `COc1cc(C(=O)NC2CCN(C)CC2)ccc1Nc1ncc2c(n1)N(C1CCCC1)CC(F)(F)C(=O)N2C` as the molecule, how does the AC50 read?
**A.** Its AC50 is 11.9 µM (active).

**Q.** `Cc1cc(F)ccc1-c1cc(N2CC[C@@H](O)[C@H]2CO)ncc1N(C)C(=O)C(C)(C)c1cc(C(F)(F)F)cc(C(F)(F)F)c1` was tested. Which AC50 did it give?
**A.** The AC50 was 15 µM (active).

**Q.** For `COc1ccc2cc(S(=O)(=O)N[C@H](CC(=O)N[C@H](Cc3ccc(CN4[C@H](C)CCC[C@@H]4C)cc3)C(=O)N(C)C(C)C)c3ccc4c(c3)OCO4)ccc2c1`, which AC50 is on record?
**A.** Its AC50 is 4.37 µM (active).

**Q.** For `CN(C)C(=O)C1(N2CCCCC2)CCN(CC[C@@]2(c3ccc(Cl)c(Cl)c3)CN(C(=O)c3ccccc3)CCO2)CC1`, which AC50 is on record?
**A.** Its AC50 is 6.44 µM (active).

**Q.** `CN(C)c1ccc(C(=C2C=CC(=[N+](C)C)C=C2)c2ccc(N(C)C)cc2)cc1` was tested. Which AC50 did it give?
**A.** Its AC50 is 0.861 µM (active).

**Q.** For `NCc1cccc(C2CCN(C(=O)c3ccc(C#Cc4ccccc4F)o3)CC2)c1`, which AC50 is on record?
**A.** The AC50 was 4.14 µM (active).

**Q.** How did the AC50 turn out when `O=C1c2ccccc2C(=O)N1CCc1noc(-c2ccc(CN3CCCCCC3)s2)n1` was run?
**A.** Its AC50 is 7.99 µM (active).
